# Measured values taken from PMC7862700, “An all-to-all approach to the identification of sequence-specific readers for epigenetic DNA modifications on cytosine”.
# Key:
# Test in all cases: DAPPL (digital affinity profiling via proximity ligation, sequencing); 10 mM Tris-HCl pH 7.5, 50 mM NaCl, 1 mM DTT, 4% glycerol, room temperature, 30 min; GST-TFs on glutathione beads, 16-mer random dsDNA library, 0.1% formaldehyde crosslink after washing; high values mean tight binding
# FEV = biological target: T1, FEV (Homo sapiens, UniProt Q99581 1-238); details: protein: recombinant; tags: N-terminal GST; dsDNA, one strand shown
# T1 sequence: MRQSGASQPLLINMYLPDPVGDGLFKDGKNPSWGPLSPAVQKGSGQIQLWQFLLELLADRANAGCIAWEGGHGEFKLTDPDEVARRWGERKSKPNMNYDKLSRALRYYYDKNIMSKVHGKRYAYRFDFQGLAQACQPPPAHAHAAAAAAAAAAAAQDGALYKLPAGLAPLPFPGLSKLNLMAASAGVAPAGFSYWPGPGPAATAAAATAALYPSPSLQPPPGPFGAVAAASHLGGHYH
# Procedure, shortened: (§1)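 Beads coated with glutathione captured GST-fused human transcription factors that had been expressed in yeast, and the factors were then given DNA barcodes and pooled with a tag-only sample. The pools were incubated with 200 nmole of a random double-stranded 16-mer DNA library in Tris/NaCl/DTT/glycerol buffer for 30 min at room temperature, washed, crosslinked with 0.1% formaldehyde and proximity-ligated with BsaI/T4 ligase at 37 °C for 1 h. PCR amplification and Illumina NextSeq500 sequencing came last. Binding signal is each hexamer's read frequency for a factor divided by its frequency for the tag-only sample.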
# ETV5 = ETV5 (Homo sapiens, UniProt P41161 1-510); details: protein: recombinant; tags: N-terminal GST; dsDNA, one strand shown
# Sequence of ETV5 (P41161 whole entry): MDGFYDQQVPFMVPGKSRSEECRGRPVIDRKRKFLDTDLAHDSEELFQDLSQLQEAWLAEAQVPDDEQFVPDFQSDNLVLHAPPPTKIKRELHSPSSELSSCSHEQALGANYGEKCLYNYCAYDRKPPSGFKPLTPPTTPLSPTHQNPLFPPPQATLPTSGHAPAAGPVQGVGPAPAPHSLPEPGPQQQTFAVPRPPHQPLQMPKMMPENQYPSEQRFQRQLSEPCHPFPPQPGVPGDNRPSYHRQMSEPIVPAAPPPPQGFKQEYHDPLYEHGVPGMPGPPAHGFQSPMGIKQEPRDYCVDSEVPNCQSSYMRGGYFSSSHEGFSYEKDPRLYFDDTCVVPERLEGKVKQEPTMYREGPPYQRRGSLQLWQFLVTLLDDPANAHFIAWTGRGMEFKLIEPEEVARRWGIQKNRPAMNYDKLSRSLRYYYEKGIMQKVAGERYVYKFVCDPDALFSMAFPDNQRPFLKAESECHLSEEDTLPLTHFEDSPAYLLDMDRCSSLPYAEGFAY
# Procedure, shortened: as §1
# HSF1 = HSF1 (Homo sapiens, UniProt Q00613 1-529); details: protein: recombinant; tags: N-terminal GST; chain copies: 3; dsDNA, one strand shown
# Sequence of HSF1 (Q00613 whole entry): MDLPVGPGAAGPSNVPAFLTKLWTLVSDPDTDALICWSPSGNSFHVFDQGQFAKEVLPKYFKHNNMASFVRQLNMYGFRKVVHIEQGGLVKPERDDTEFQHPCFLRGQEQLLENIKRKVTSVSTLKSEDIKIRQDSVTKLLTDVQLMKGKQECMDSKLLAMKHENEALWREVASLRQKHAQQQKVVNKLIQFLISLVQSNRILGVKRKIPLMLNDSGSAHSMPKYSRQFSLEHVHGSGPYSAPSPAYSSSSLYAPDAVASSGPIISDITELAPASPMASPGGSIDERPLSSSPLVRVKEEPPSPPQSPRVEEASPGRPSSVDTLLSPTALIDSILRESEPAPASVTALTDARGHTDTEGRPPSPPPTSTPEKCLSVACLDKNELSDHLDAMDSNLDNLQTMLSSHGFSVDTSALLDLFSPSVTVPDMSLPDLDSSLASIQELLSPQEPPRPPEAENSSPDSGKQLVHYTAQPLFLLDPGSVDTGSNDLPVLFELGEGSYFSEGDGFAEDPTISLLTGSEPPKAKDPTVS
# Procedure, shortened: as §1
# SPIC = biological target: T2, SPIC (Homo sapiens, UniProt Q8N5J4 1-248); details: protein: recombinant; tags: N-terminal GST; dsDNA, one strand shown
# T2 sequence: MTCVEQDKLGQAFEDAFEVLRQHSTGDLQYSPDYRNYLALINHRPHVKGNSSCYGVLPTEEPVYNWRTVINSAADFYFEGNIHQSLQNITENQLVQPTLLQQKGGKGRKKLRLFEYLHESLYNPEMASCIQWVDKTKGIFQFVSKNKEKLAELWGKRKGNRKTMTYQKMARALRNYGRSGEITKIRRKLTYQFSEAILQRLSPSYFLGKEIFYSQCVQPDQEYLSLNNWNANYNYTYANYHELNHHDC
# Procedure, shortened: as §1
# ELF4 = ELF4 (Homo sapiens, UniProt Q99607 1-663); details: protein: recombinant; tags: N-terminal GST; dsDNA, one strand shown
# Sequence of ELF4 (Q99607 whole entry): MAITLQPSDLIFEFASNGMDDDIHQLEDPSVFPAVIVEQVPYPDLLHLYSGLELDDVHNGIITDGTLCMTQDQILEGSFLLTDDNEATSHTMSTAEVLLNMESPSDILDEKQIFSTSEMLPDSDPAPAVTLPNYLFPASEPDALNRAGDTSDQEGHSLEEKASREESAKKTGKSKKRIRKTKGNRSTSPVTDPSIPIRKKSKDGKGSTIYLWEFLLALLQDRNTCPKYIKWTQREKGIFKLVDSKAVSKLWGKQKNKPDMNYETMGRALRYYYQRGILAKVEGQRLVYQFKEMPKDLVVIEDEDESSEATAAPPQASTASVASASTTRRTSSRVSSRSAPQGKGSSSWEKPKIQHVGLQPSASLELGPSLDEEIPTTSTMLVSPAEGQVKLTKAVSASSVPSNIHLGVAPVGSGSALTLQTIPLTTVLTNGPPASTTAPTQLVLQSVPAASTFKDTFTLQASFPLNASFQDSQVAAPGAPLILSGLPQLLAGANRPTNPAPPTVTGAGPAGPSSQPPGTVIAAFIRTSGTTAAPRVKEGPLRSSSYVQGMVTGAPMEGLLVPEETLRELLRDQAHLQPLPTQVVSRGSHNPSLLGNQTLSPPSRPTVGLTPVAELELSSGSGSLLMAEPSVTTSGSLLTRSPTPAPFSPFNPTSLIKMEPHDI
# Procedure, shortened: as §1
# ELK4 = biological target: T3, ELK4 (Homo sapiens, UniProt P28324-2 1-405); details: protein: recombinant; tags: N-terminal GST; dsDNA, one strand shown
# T3 sequence: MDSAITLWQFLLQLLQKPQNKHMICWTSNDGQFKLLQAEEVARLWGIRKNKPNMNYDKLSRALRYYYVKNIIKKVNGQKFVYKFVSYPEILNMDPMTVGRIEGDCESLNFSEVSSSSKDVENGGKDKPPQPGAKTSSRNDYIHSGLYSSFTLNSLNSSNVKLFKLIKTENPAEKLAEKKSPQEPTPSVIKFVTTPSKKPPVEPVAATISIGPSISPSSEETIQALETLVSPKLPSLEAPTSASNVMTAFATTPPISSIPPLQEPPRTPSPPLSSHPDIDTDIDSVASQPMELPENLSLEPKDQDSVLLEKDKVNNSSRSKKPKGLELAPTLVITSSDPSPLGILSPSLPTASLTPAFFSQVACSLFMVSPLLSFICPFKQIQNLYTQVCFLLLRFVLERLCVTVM
# Procedure, shortened: as §1
# ETV2 = biological target: T4, ETV2 (Homo sapiens, UniProt O00321 1-342); details: protein: recombinant; tags: N-terminal GST; dsDNA, one strand shown
# T4 sequence: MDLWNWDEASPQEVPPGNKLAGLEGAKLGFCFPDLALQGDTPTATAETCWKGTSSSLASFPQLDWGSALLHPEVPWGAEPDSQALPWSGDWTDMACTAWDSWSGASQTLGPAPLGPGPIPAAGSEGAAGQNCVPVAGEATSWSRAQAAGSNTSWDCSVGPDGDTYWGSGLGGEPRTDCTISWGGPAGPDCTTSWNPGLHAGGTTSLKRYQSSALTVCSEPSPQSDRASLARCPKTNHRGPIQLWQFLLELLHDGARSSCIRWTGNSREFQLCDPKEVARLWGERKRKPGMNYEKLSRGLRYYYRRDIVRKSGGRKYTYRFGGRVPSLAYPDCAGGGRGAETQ
# Procedure, shortened: as §1
# ELF3 = biological target: T5, ELF3 (Homo sapiens, UniProt P78545 1-371); details: protein: recombinant; tags: N-terminal GST; dsDNA, one strand shown
# T5 sequence: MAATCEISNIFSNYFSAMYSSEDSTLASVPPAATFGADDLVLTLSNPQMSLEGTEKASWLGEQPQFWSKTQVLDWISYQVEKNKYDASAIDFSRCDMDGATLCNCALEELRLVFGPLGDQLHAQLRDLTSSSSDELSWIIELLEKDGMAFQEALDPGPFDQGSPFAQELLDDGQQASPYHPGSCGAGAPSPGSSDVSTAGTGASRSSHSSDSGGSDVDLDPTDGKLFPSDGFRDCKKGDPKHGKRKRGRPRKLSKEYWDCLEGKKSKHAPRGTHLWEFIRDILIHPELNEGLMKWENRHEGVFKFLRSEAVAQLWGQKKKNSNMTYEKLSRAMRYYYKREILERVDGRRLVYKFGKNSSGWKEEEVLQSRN
# Procedure, shortened: as §1
# CRX = CRX (Homo sapiens, UniProt O43186 1-299); details: protein: recombinant; tags: N-terminal GST; dsDNA, one strand shown
# Sequence of CRX (O43186 whole entry): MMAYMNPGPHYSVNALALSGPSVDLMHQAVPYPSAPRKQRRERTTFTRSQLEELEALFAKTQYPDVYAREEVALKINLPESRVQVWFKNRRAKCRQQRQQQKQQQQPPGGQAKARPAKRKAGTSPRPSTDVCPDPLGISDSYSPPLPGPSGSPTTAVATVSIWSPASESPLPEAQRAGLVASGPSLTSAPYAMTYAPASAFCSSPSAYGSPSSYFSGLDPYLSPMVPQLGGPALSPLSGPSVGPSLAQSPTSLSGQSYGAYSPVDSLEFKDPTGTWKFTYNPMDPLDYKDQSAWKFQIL
# Procedure, shortened: as §1
# ETV1 = ETV1 (Homo sapiens, UniProt P50549 1-477); details: protein: recombinant; tags: N-terminal GST; dsDNA, one strand shown
# Sequence of ETV1 (P50549 whole entry): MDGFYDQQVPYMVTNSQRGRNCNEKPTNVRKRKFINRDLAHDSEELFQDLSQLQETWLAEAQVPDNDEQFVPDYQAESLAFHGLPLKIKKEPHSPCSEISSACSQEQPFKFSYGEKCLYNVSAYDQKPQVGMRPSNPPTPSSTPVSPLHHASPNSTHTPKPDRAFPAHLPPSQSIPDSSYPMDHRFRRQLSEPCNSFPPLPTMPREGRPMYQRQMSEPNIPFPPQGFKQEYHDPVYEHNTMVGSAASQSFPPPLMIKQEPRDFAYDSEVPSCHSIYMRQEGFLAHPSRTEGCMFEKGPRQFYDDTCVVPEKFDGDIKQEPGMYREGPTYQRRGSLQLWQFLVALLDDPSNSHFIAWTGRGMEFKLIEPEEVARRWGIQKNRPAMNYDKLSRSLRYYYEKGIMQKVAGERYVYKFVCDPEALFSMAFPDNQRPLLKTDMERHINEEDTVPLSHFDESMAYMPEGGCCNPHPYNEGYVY
# Procedure, shortened: as §1
# ERF = biological target: T6, ERF (Homo sapiens, UniProt P50548 1-548); details: protein: recombinant; tags: N-terminal GST; dsDNA, one strand shown
# T6 sequence: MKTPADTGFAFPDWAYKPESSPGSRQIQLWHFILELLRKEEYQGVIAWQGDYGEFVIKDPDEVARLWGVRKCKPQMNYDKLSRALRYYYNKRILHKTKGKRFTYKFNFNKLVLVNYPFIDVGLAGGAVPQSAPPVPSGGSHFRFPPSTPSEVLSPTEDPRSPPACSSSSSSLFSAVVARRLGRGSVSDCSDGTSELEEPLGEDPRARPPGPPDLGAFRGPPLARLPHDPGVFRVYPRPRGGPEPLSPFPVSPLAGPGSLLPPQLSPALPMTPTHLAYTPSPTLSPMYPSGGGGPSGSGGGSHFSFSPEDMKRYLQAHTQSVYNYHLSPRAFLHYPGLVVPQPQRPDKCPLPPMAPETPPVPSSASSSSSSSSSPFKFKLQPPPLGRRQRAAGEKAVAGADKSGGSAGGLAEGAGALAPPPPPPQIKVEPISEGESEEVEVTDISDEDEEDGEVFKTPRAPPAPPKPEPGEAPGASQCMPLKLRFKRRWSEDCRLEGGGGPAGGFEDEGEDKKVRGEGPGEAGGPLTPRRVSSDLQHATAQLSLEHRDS
# Procedure, shortened: as §1
# ETV3L = biological target: T7, ETV3L (Homo sapiens, UniProt Q6ZN32 1-361); details: protein: recombinant; tags: N-terminal GST; dsDNA, one strand shown
# T7 sequence: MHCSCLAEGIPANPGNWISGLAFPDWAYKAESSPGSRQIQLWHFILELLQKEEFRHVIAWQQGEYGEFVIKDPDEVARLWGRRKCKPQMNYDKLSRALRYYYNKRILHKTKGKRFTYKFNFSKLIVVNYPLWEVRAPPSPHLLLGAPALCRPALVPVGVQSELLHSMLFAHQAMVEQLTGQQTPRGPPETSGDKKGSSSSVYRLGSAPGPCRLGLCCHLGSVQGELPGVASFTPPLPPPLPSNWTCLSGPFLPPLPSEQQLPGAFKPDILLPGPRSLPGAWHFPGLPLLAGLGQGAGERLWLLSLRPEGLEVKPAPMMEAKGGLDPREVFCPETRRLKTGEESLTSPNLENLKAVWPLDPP
# Procedure, shortened: as §1
# ETS2 = biological target: T8, ETS2 (Homo sapiens, UniProt P15036 1-469); details: protein: recombinant; tags: N-terminal GST; dsDNA, one strand shown
# T8 sequence: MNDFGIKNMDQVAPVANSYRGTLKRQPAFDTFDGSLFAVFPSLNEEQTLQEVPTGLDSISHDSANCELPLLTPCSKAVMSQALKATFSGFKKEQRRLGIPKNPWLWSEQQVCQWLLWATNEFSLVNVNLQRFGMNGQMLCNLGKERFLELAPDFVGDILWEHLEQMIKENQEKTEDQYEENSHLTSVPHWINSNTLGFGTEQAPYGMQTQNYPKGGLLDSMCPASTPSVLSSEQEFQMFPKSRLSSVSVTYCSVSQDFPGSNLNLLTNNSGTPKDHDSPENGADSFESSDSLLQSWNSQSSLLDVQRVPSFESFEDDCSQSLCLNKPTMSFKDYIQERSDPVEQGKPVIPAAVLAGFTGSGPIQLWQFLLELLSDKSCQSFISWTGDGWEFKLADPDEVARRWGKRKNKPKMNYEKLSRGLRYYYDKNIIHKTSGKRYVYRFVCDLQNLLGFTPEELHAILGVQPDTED
# Procedure, shortened: as §1
# SPDEF = biological target: T9, SPDEF (Homo sapiens, UniProt O95238 1-335); details: protein: recombinant; tags: N-terminal GST; dsDNA, one strand shown
# T9 sequence: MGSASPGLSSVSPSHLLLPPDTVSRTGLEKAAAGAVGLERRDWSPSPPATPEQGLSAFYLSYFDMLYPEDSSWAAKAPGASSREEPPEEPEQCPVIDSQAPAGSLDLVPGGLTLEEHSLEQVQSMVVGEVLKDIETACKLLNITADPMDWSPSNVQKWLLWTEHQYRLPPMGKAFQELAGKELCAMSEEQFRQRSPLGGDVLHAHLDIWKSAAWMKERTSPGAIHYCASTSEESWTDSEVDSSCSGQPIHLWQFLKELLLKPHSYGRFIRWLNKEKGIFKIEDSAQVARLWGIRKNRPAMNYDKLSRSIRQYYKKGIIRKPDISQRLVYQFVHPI
# Procedure, shortened: as §1
# ETV7 = biological target: T10, ETV7 (Homo sapiens, UniProt Q9Y603 1-341); details: protein: recombinant; tags: N-terminal GST; dsDNA, one strand shown
# T10 sequence: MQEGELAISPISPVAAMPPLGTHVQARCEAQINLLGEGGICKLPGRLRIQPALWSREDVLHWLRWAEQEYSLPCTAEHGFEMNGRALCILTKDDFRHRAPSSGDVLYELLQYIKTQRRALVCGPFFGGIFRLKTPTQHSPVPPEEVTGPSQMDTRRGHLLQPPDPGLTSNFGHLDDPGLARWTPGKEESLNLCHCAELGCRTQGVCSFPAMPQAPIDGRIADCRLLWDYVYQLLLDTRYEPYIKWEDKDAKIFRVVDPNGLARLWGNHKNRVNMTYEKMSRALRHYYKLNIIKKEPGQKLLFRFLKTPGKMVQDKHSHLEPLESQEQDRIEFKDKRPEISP
# Procedure, shortened: as §1
# ELF5 = biological target: T11, ELF5 (Homo sapiens, UniProt Q9UKW6-2 1-255); details: protein: recombinant; tags: N-terminal GST; dsDNA, one strand shown
# T11 sequence: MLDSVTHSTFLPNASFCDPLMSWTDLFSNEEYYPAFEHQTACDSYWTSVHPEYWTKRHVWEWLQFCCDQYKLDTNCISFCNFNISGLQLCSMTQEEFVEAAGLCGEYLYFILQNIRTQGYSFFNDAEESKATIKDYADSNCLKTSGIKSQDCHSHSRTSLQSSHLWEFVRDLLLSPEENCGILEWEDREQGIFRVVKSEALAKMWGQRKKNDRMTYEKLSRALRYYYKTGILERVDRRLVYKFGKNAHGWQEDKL
# Procedure, shortened: as §1
# ETV3 = biological target: T12, ETV3 (Homo sapiens, UniProt P41162-2 1-143); details: protein: recombinant; tags: N-terminal GST; dsDNA, one strand shown
# T12 sequence: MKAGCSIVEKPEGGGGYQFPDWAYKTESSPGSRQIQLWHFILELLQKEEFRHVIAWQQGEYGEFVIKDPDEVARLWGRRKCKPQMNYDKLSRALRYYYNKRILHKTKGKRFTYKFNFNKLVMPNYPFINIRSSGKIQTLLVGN
# Procedure, shortened: as §1
# ETV6 = ETV6 (Homo sapiens, UniProt P41212 1-452); details: protein: recombinant; tags: N-terminal GST; dsDNA, one strand shown
# Sequence of ETV6 (P41212 whole entry): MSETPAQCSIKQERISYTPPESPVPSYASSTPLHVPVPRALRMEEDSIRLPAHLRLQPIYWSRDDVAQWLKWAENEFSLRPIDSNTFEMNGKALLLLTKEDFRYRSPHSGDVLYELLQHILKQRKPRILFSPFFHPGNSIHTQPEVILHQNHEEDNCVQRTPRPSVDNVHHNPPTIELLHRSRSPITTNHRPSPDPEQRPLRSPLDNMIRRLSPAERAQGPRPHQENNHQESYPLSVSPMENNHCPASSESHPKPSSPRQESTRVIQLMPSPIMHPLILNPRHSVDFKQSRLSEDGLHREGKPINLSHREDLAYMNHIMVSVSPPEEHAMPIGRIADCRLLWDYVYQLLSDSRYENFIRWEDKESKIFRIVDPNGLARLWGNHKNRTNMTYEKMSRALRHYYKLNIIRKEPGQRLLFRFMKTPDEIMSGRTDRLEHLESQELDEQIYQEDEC
# Procedure, shortened: as §1
sequence,measurement,setting,value
TCCCCA,binding signal,FEV,"1.33 fold enrichment (6-mer frequency, TF over GST control)"
same,binding signal,ETV5,"1.41 fold enrichment (6-mer frequency, TF over GST control)"
same,binding signal,HSF1,"1.3 fold enrichment (6-mer frequency, TF over GST control)"
same,binding signal,SPIC,"1.56 fold enrichment (6-mer frequency, TF over GST control)"
same,binding signal,ELF4,"1.39 fold enrichment (6-mer frequency, TF over GST control)"
same,binding signal,ELK4,"1.58 fold enrichment (6-mer frequency, TF over GST control)"
same,binding signal,ETV2,"1.51 fold enrichment (6-mer frequency, TF over GST control)"
same,binding signal,ELF3,"1.54 fold enrichment (6-mer frequency, TF over GST control)"
same,binding signal,CRX,"1.43 fold enrichment (6-mer frequency, TF over GST control)"
same,binding signal,ETV1,"1.49 fold enrichment (6-mer frequency, TF over GST control)"
same,binding signal,ERF,"1.32 fold enrichment (6-mer frequency, TF over GST control)"
same,binding signal,ETV3L,"1.41 fold enrichment (6-mer frequency, TF over GST control)"
same,binding signal,ETS2,"1.38 fold enrichment (6-mer frequency, TF over GST control)"
same,binding signal,SPDEF,"1.3 fold enrichment (6-mer frequency, TF over GST control)"
same,binding signal,ETV7,"1.12 fold enrichment (6-mer frequency, TF over GST control)"
same,binding signal,ELF5,"1.46 fold enrichment (6-mer frequency, TF over GST control)"
same,binding signal,ETV3,"1.36 fold enrichment (6-mer frequency, TF over GST control)"
same,binding signal,ETV6,"1.26 fold enrichment (6-mer frequency, TF over GST control)"
